CHX counter: counter-screen hit for Shiga toxin inhibitors, cycloheximide | cell reporter, cycloheximide protein synthesis inhibition counterscreen | AID 2314 | 300,000 tested, 12% active | max response, %; in the data active means max response mostly above about 13%, no sharp cut-off; inactive means mostly below about 14%; further: read at 38.3 µM for the half of the compounds with a filed dose; 0% is about no effect
Pf growth 48h: P. falciparum growth inhibition at 48 hours (one generation); Potency, µM (series often up to 28.7 µM), for the others: at the top dose activity change, negative = inhibition, hits mostly inhibitors; 310,000 tested, 5.9% active; P. falciparum luciferase growth in erythrocytes, 48 h; active means well fitted inhibition curve with a large enough effect; inconclusive means small, poorly fitted or top-dose-only effect, or another doubt; inactive means no such curve, though single readings can be large or run the other way; further: potency means the concentration at half of the fitted maximal effect; on the % scale 0 is the no-effect control and ±100 the full control effect
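Cell-based growth assay: transgenic P. falciparum expressing firefly luciferase, cultured in red cells within RPMI 1640 containing 0.5% w/v Albumax, 24 mM bicarbonate and gentamycin. A drop in luciferase activity indicates inhibition.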
Pf growth 96h: P. falciparum growth inhibition at 96 hours; 320,000 tested, 6.9% active; Potency, µM (doses to about 28.7 µM), without a hit: at the highest dose activity change, negative = inhibition, usual class: inhibitors; P. falciparum luciferase reporter growth, 96 h; active means well fitted inhibition curve with a large enough effect; inconclusive means small, poorly fitted or top-dose-only effect, or another doubt; inactive means no such curve, though single readings can be large or run the other way; further: potency means the concentration at half of the fitted maximal effect; on the % scale 0 is the no-effect control and ±100 the full control effect
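P. falciparum expressing integrated firefly luciferase, in erythrocytes at 2% hematocrit, 0.05% parasitemia, incubated with compounds 96 h at 37 C, 5% CO2. Growth inhibition read as loss of luminescence; two-generation exposure targets delayed-death apicoplast inhibitors.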
Shiga toxin inh: Shiga toxin inhibition | 290,000 tested, 9.2% active | inhibition, % at 38.7 µM | Vero cells, Shiga toxin protein synthesis inhibition reporter; in the data active means inhibition mostly above about 28%, no sharp cut-off; inactive means mostly below about 43%; further: 0% is about no effect
SARS PLpro yeast: inhibitors of SARS-CoV papain-like protease in yeast | AID 485353 | 330,000 tested, 0.19% active | Potency, µM (series often up to 32.9 µM), for inactives: at the top dose activity, positive = growth rescue, actives largely listed as activators | S. cerevisiae expressing SARS-CoV PLpro, growth rescue; further: potency means the concentration at half of the fitted maximal effect; 0% is about no effect; nearly all actives have a fitted effect of over 55% in size
NS1 function inh: blocks influenza NS1 protein function; Potency, µM (highest dose often 46.1 µM), without a hit: at the top dose activity, positive = more growth; 270,000 tested, 0.4% active; AID 2326; further: potency means the concentration at half of the fitted maximal effect; actives are rising curves; nearly all actives have a fitted effect of over 50% in size
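A cell-based growth assay was used: compounds that relieve NS1-induced slow growth of budding yeast raise OD600. Assay medium was yeast nitrogen base with ammonium sulphate and -URA supplement, pH 6.0, with 2% galactose.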
An asterisk follows results filed as active; i = inactive; ? = inconclusive; nt = no result given. Shown are actives, neighbours in structure and some others; about 21% of the full set was active somewhere. Unless noted, the call rests on the fitted dose curve.

SMILES	CHX counter	Pf growth 48h	Pf growth 96h	Shiga toxin inh	SARS PLpro yeast	NS1 function inh
Cc1ccccc1NS(=O)(=O)c1cc2c3c(c1)CC(=O)N3CCC2	-3.3	13.1µM*	8.7%	-8.0	-1.4%	13.2%
Cn1nc(-c2ccccc2)cc1NC(=O)CCCC(=O)O	0.8	-1.8%	39.6%	4.4	0.0%	1.4%
COc1ccc(-c2cc(C(F)(F)F)n3nc(C(=O)NCCCn4ccnc4)cc3n2)cc1	22.9*	nt	-4.5%	14.5	8.4%	6.4%
O=C(Cn1ccc2ccccc2c1=O)NCCC(=O)N1CCN(c2cccc(Cl)c2)CC1	-2.6	nt	7.38µM*	15.5	-3.1%	4.3%
CCC(=O)N/C(=N/c1nc(C)cc(C)n1)Nc1ccc(OC)cc1	-3.9	-19.4%	14.7µM*	1.8	-8.2%	4.6%
Cc1ccc(Nc2nc(-c3cccnc3)cs2)cc1C	50.6*	-32.9%	?	96.3*	-4.8%	-6.3%
CCOC(=O)C(SP(=S)(OC)OC)c1ccccc1 (stereo not given)	5.8	nt	nt	2.3	nt	nt
CCOC(=O)C1CCN(C(=O)CCCOc2ccccc2)CC1	36.2*	123.2%	nt	63.8*	-4.8%	3.6%
CC(C)(C)c1ccc(OCc2ccc(C(=O)N/N=C/c3ccc(O)c(O)c3)cc2)cc1	17.8*	?	?	63.9*	27.8%	nt
CC(C)C[C@H](NC(=O)N1c2ccccc2NC(=O)[C@@H]1C(C)C)C(=O)N[C@@H](Cc1ccccc1)C(=O)O	0.7	-25.8%	?	-1.5	-2.5%	11.6%
Cc1cccnc1NC(=O)c1ccc([N+](=O)[O-])o1	1.0	?	?	2.2	12.1%	-7.7%
O=C(CN1CCN(c2ccccn2)CC1)Nc1nc2ccccc2s1	11.6	?	?	58.6	-7.1%	-32.8%
Cc1ccc(NC(=O)c2cccc(S(C)(=O)=O)c2)cc1	32.6*	84.7%	338.2%	97.3*	-0.4%	nt
CCC1CCCCN1C(=O)CCCOc1ccccc1 (stereo not given)	43.5*	nt	89.1%	47.2	7.8%	-1.3%
CCc1ccccc1NS(=O)(=O)c1ccc2c(c1)NC(=O)CC(=O)N2	-1.0	-4.8%	8.5%	-1.7	-13.1%	2.2%
O=C(CSc1nc2ccccc2o1)Nc1nc(-c2ccccc2)c(-c2ccccc2)s1	-6.4	-4.4%	-17.9%	-4.4	14.8%	2.6%
CN(C)S(=O)(=O)n1cc(/C=C(\NC(=O)c2ccccc2Cl)C(=O)N2CCOCC2)c2ccccc21	1.5	13.8%	13.7%	-1.4	2.2%	8.6%
CCCCNC(=O)Cn1c(=O)c2c(ncn2CC)n(Cc2ccccc2)c1=O	-6.1	-2.4%	13.1µM*	-0.7	-1.1%	9.4%
COc1cc(OC)cc(C(=O)OCC(=O)NC(c2ccccc2)c2ccccc2)c1	nt	-11.2%	4.8%	nt	-4.5%	nt
Cc1cc(C)n2nc(C(=O)OCC(=O)NNC(=O)c3ccccc3)nc2n1	nt	11.2%	43.1%	nt	-2.1%	nt
CC(C)[C@]1(c2ccccc2)ON(c2ccccc2C(F)(F)F)C1=O	nt	1.85µM*	4.65µM*	nt	2.6%	nt
COc1c(Cl)cc(Cl)cc1CNCCO	9.5	-4.7%	71.0%	-6.1	-2.0%	-0.2%
CC(=O)NC1=NN(C(C)=O)C(c2ccc(F)cc2)S1 (stereo not given)	-2.8	32.1%	-15.9%	18.0	0.2%	5.1%
COc1ccc(OC)c(NC(=O)CCc2nnc3ccc(N4CCC(C)CC4)nn23)c1	-4.8	?	34.3%	-4.2	22.5%	-12.7%
CCN(CC1CCCN(CCc2cccc(F)c2)C1)C(=O)c1cc2ccccc2o1 (stereo not given)	9.1	?	80.3%	10.7	0.8%	1.1%
SMILES	CHX counter	Pf growth 48h	Pf growth 96h	Shiga toxin inh	SARS PLpro yeast	NS1 function inh
CC(C)NC(=O)c1cccc2c1-c1ccccc1C2=O	-4.1	nt	29.3%	-3.1	-0.5%	-4.8%
C/C(=N\NC(=O)c1c[nH]c2ccccc12)c1ccco1	70.9*	nt	-31.6%	61.4*	11.3%	4.2%
CCCCSc1nc2c(cnn2-c2ccccc2)c(=O)n1N	41.9*	79.2%	-1.4%	94.4*	-1.5%	-37.3%
Cc1cc(Cl)ccc1OCCCC(=O)N/N=C/c1cccc([N+](=O)[O-])c1	-2.0	2.6%	-15.1%	0.5	19.8%	3.8%
O=C(Nc1ccc(N2CCN(C(=O)c3cccs3)CC2)cc1)c1ccc([N+](=O)[O-])o1	-9.3	?	9.28µM*	-22.8	-20.0%	-9.7%
Cc1ccc(NC(=O)c2cccc3ccccc23)cc1	32.5*	39.7%	122.3%	172.8*	-2.1%	2.6%
COc1ccc2oc(C(=O)NCC3CCCO3)c(C)c2c1 (stereo not given)	64.9*	211.0%	43.3%	98.2*	5.1%	20.2%
CN1/C(=C\C=[N+](C)c2ccccc2)C(C)(C)c2ccccc21	0.8	0.415µM*	2.08µM*	-13.4	-0.7%	-7.4%
COc1cc(NC(=O)C2CCCN(S(=O)(=O)c3ccc4c(c3)CCCN4C(C)=O)C2)cc(OC)c1 (stereo not given)	-6.6	?	8.2%	-2.2	6.7%	-8.4%
O=C(CCS(=O)(=O)c1ccc(Cl)cc1)Nc1nnc(-c2cccs2)o1	nt	?	3.1%	nt	-2.2%	nt
CC1CC(C)CN(C(=O)CCNC(=O)c2ccccc2Cl)C1 (stereo not given)	2.1	0.928µM*	0.465µM*	-12.4	-3.4%	-23.3%
COc1ccc(CN2CCn3ncc(C(=O)Nc4cccc(C)c4)c3C2=O)cc1	16.3*	-16.0%	37.7%	67.8	6.1%	3.7%
C=CCn1c(SCC(=O)NCC)nnc1-c1cc2c(s1)CCC(CC)C2 (stereo not given)	41.6*	28.7%	12.5%	93.8*	9.4%	-51.1%
Cc1cc(C)n(-c2cccc(C(=O)O)c2)n1	-2.5	15.4%	?	-8.4	1.5%	4.2%
CCC1(CC)Cc2ccccc2C(=O)N1	6.2	5.3%	21.9%	-3.5	-2.0%	-7.4%
CN(C(=O)c1ccoc1)c1ccccc1I	-3.2	nt	nt	24.7	nt	nt
O=C(Nc1cccc(NC(=O)c2ccc(-c3ccc(Br)cc3)o2)c1)c1ccccc1	-9.4	nt	43.1%	-10.8	8.5%	1.7%
O=C(COC(=O)c1ccc(O)cc1)Nc1cc(S(=O)(=O)N2CCOCC2)ccc1Cl	nt	?	4.65µM*	nt	1.1%	nt
COC(=O)c1ccc(N=NNc2ccc(C(=O)OC)cc2)cc1	122.1*	271.9%	3.5%	126.6*	?	12.4%
CSc1nn2cc(CCN3CCOCC3)c(-c3ccc(F)cc3)nc2c1C#N	5.6	?	?	-4.8	-0.3%	nt
CC1CCN(CC(=O)Nc2ccc(C(=O)N3CCCCC3)cc2)CC1	-1.3	0.0%	3.29µM*	-13.0	3.8%	1.8%

Source: PubChem BioAssay (National Center for Advancing Translational Sciences (NCATS))
